The values below come from PubChem BioAssay (NCATS).

The structures appear in SMILES notation. Where “and” joins values, the source holds several entries; their conditions need not be identical. Equal entries are not always repeated. Records with an inconclusive call do not appear. Calls of active or inactive are those of the source. Unless noted, the call rests on the fitted dose curve; in most records, active means well fitted curve in the direction sought with a large enough effect; inconclusive means small, poorly fitted or top-dose-only effect, or another doubt; inactive means no such curve, though single readings can be large; an effect the other way counts as inactive or inconclusive. Where a SMILES comes first, the peptide text is derived from it. The star is where a group is joined. PhAc = O=C(Cc1ccccc1)*

Experiment [1] deals with Calcium and integrin-binding protein 1 (Homo sapiens) (UniProt Q99828). The experiment can be described thus: Primary qHTS for Identification of Calcium Integrin Binding Protein 1 (CIB1) Competitor (AID 1508620).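 Further: GST tagged CIB1 binding a fluorescein labelled alphaIIb integrin peptide tracer; top concentration of the series differs between compounds.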 To be noted: CIB1-GST / FITC-alphaIIb peptide fluorescence polarization; series mostly up to 57.7 µM. The gist of the method:
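CIB1-GST (1 uM final) and compound incubated 15 min at room temperature before adding FITC-alphaIIb peptide tracer (100 nM final). Competition for binding read by fluorescence polarization (ex 480, em 540) after another 15 min at room temperature.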
In general terms: Quantitative high-throughput screening tests each substance at several concentrations.

For experiment [2], the target named is Cytochrome P450 2D6 (Homo sapiens) (UniProt P10635). In words: Cytochrome P450 family 2 subfamily D member 6 (CYP2D6) small molecule antagonists: luciferase biochemical (cell-free) qHTS assay (AID 1645840; active means well fitted curve in the direction sought with a large enough effect in the repeat runs; an effect the other way counts as inactive or inconclusive; further: nearly all actives have a fitted effect of over 55% in size; further: potency means the concentration at half of the fitted maximal effect). The settings on record: P450-Glo CYP2D6 enzyme, luciferin luminescence, 1 h; series mostly up to 57.4 µM. The gist of the method: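 P450-Glo CYP2D6 system: proluciferin substrate converted by enzyme to luciferin, read by luminescence proportional to activity. Enzyme-substrate mix with compound 10 min at room temperature, then NADPH regeneration 1 h before detection reagent.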
Sequence of Cytochrome P450 2D6 (Homo sapiens) (P10635 whole entry, looked up): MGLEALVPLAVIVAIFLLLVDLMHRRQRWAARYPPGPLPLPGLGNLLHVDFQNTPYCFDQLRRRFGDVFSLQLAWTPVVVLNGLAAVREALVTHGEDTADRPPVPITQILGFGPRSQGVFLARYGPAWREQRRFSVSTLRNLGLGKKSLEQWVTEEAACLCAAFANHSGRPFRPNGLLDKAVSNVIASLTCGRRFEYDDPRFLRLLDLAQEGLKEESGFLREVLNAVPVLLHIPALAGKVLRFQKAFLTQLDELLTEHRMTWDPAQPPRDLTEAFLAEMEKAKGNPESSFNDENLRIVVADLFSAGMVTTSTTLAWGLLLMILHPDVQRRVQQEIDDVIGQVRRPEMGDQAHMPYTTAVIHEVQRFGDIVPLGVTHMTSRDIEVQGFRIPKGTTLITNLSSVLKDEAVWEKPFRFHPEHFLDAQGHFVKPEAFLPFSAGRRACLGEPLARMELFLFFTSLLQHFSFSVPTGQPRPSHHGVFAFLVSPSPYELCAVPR

Experiment [3] deals with Cytochrome P450 2C9 (Homo sapiens) (UniProt P11712). In words: Cytochrome P450 family 2 subfamily C member 9 (CYP2C9) small molecule antagonists: luciferase biochemical (cell-free) qHTS assay (AID 1645842; active means well fitted curve in the direction sought with a large enough effect in the repeat runs; an effect the other way counts as inactive or inconclusive; further: nearly all actives have a fitted effect of over 55% in size; further: potency means the concentration at half of the fitted maximal effect). The settings on record: P450-Glo CYP2C9 enzyme assay, luciferin luminescence; series mostly up to 57.4 µM. The gist of the method: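 P450-Glo CYP2C9 system: proluciferin substrate with enzyme in mix containing 0.4% BSA, 10 min at room temperature, then NADPH regeneration solution added and incubated 1 h at 37C. Detection reagent stopped reaction; luminescence read after 20 min as RLU.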
Sequence of Cytochrome P450 2C9 (Homo sapiens) (P11712 whole entry, looked up): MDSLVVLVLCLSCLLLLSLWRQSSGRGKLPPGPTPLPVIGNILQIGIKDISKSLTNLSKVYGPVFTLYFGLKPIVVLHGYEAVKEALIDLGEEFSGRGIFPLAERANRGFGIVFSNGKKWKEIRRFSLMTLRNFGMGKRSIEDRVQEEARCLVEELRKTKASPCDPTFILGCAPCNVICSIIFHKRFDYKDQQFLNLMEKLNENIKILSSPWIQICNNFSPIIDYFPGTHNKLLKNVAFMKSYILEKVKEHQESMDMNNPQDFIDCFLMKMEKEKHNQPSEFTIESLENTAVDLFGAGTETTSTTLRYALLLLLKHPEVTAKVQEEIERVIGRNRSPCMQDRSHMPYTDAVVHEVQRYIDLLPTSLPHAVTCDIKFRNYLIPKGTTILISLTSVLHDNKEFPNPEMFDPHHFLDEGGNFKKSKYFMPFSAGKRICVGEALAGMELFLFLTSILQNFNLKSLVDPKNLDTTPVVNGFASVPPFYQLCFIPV

Experiment [4] is described as follows: Primary qHTS for inhibitors of nuclear receptor binding SET domain protein 2 (NSD2) in an isogenic RCH-ACV NSD2 p.E1099K mutant (9B) (AID 1645876). Further: nearly all actives have a fitted effect of over 70% in size. Further: potency means the concentration at half of the fitted maximal effect. The settings on record: RCH-ACV NSD2 E1099K (9B) viability, CellTiter-Glo, 72 h; series mostly up to 44.9 µM.
Experiment [5] can be described thus: Primary qHTS for inhibitors of nuclear receptor binding SET domain protein 2 (NSD2) in an RCH-ACV wild type WT cells (2C) (AID 1645877). Further: nearly all actives have a fitted effect of over 70% in size. Further: potency means the concentration at half of the fitted maximal effect. The settings on record: RCH-ACV (leukaemia line) NSD2 WT (2C) viability, CellTiter-Glo, 72 h; series mostly up to 44.9 µM.
For experiment [6], the target named is Cytochrome P450 3A4 (Homo sapiens) (UniProt P08684). In words: Cytochrome P450 family 3 subfamily A member 4 (CYP3A4) small molecule antagonists: luciferase qHTS assay (AID 1645841; active means well fitted curve in the direction sought with a large enough effect in the repeat runs; an effect the other way counts as inactive or inconclusive; further: nearly all actives have a fitted effect of over 45% in size). To be noted: P450-Glo CYP3A4 enzyme assay, luciferin luminescence; series mostly up to 57.4 µM. The gist of the method: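 Luminescent CYP3A4 activity readout: compounds plus enzyme-substrate mix 10 min at room temperature, reaction started with NADPH regenerating system for 1 h, stopped with detection reagent, read after 20 min. Ketoconazole served as control.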
Sequence of Cytochrome P450 3A4 (Homo sapiens) (P08684 whole entry, looked up): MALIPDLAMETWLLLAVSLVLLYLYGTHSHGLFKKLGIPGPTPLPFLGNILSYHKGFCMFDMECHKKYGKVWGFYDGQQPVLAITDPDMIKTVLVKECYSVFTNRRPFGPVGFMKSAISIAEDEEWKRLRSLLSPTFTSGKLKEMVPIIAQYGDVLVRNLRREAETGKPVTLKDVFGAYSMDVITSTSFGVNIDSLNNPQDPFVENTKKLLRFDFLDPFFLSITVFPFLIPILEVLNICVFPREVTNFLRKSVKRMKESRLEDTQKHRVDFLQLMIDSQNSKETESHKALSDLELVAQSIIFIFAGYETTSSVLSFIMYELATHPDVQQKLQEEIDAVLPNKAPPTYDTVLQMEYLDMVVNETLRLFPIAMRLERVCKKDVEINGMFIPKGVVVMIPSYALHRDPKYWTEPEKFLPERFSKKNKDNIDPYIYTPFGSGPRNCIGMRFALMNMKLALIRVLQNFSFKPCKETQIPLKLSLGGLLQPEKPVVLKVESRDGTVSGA

Sequence of Calcium and integrin-binding protein 1 (Homo sapiens) (Q99828 whole entry, looked up): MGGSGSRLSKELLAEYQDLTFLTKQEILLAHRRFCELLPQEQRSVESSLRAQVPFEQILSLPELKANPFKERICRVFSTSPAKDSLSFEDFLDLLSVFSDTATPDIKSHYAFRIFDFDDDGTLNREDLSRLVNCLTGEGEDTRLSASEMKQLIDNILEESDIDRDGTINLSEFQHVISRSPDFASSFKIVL

As for `Cc1cc(Cn2cnc3c2CC(C(=O)O)N(C(=O)C(c2ccccc2)c2ccccc2)C3)ccc1N(C)C` (stereo not given), the Potency entry in experiment [1], in experiment [2], in experiment [3], in experiment [4] and in experiment [5] was “inactive” each time.

As to `COc1cc(Nc2nc3ccccc3nc2NS(=O)(=O)c2cccc(NC(=O)c3ccc(C)c(OC)c3)c2)cc(OC)c1`, the Potency entry in experiment [1], in experiment [2], in experiment [4] and in experiment [5] was “inactive” each time. In experiment [3], the Potency was 1.51 µM (active).

`CCOC(=O)CSc1nc2c(sc3ccccc32)c(=O)n1CCCN1CCCC1`: the Potency result in experiment [1], in experiment [4] and in experiment [5] was “inactive” throughout. Further, the Potency was 0.849 µM (active) in experiment [2] and 13.5 µM (active) in experiment [3].

As for `CCCC(=O)Nc1cccc(NC(=O)c2ccccc2Br)c1`, the Potency result in experiment [1], in experiment [2], in experiment [3], in experiment [4] and in experiment [5] was “inactive” throughout.

For the molecule `CNC(=O)c1ccc2c(c1)CCO[C@H]2CCN1CCN(c2ccc(C(N)=O)cc2)CC1`, the Potency entry in experiment [1], in experiment [2], in experiment [3], in experiment [4] and in experiment [5] was “inactive” throughout.

For `COc1ccc(-n2c(SCC#N)nc3sc4c(c3c2=O)CCCC4)cc1`, the Potency entry in experiment [1], in experiment [2], in experiment [4] and in experiment [5] was “inactive” throughout. Further, the Potency in experiment [3] is 4.77 µM (active).

As for `CN(C)c1ccc(C2O[C@@H](c3ccccc3)C[C@H](c3ccccc3)O2)cc1` (stereo not given in full), the Potency entry in experiment [1], in experiment [2], in experiment [4] and in experiment [5] was “inactive” in each case. In experiment [3], the Potency was 15.1 µM (active).

In the case of `COC(=O)C(CC1CCCC1)c1ccc(S(C)(=O)=O)cc1` (stereo not given), the Potency entry in experiment [1], in experiment [4] and in experiment [5] was “inactive” throughout. In addition, the Potency in experiment [2] is 12 µM (active); in experiment [3] it was 4.77 µM (active).

In the case of `COc1cccc(OC)c1-c1nc(C(=O)N[C@@H](CC(C)C)C(=O)O)cn1-c1ccnc2cc(Cl)ccc12`, the Potency entry in experiment [1], in experiment [2], in experiment [3], in experiment [4] and in experiment [5] was “inactive” throughout.

With `CCOc1ncc(S(=O)(=O)N2CCN(CC)CC2)cc1-c1nc2c(CC)n(CCOC)nc2c(=O)[nH]1`, the Potency result in experiment [1], in experiment [2], in experiment [4] and in experiment [5] was “inactive” throughout. For the same molecule, the Potency in experiment [3] was 10.7 µM (active).

As for `CCC[C@H](N[C@@H](C)C(=O)N1[C@H](C(=O)O)C[C@@H]2CCCC[C@@H]21)C(=O)O`, the Potency result in experiment [1], in experiment [2], in experiment [3], in experiment [4] and in experiment [5] was “inactive” throughout.

As to `O=C(Nc1ccc(N2CCC(C(=O)N3CCOCC3)CC2)cc1)c1cnc(Oc2ccccc2)nc1`, the Potency entry in experiment [1], in experiment [2], in experiment [4] and in experiment [5] was “inactive” throughout.

Regarding `CCOC(=O)CNC(=O)[C@@H]1CCCN1C(=O)Cc1ccccc1` (PhAc-Pro-Gly-OEt), the Potency result in experiment [1], in experiment [2], in experiment [4] and in experiment [5] was “inactive” throughout.

For `Cc1occc1C(=O)n1ccnc1`, the Potency entry in experiment [1], in experiment [2] and in experiment [4] was “inactive” throughout.

On to `COc1ccc(N2CCN(CCCNC(=O)Cn3c(=O)c4cccn4c4c(C)ccnc43)CC2)cc1`, for which the Potency result in experiment [1], in experiment [2], in experiment [4] and in experiment [5] was “inactive” each time.

On to `Cc1ncc(NC(=O)c2ccc(CN3CCN(C)CC3)c(C(F)(F)F)c2)cc1Nc1nccc(-c2cccnc2)n1`, for which, in experiment [1], the Potency result is “inactive”. Besides, the Potency in experiment [2] is 10.7 µM (active); in experiment [4] it was 7.28 µM (active) and 5.9 µM (active); in experiment [5] it was 8.17 µM (active) and 5.9 µM (active).

As to `O=C(c1ccc(Cl)c([N+](=O)[O-])c1)N1CCN(c2ccccc2F)CC1`, the Potency entry in experiment [1] and in experiment [2] was “inactive” each time. In addition, the Potency in experiment [3] is 2.68 µM (active); in experiment [5], 16.3 µM (active).

Regarding `N#Cc1ccc(C2CCCc3cncn32)cc1` (stereo not given), the Potency entry in experiment [1], in experiment [4] and in experiment [5] was “inactive” in each case. Moreover, the Potency in experiment [2] is 17.5 µM (active).

Consider `O=C(CCCCC1CCCCC1)N1CCC(c2cnc[nH]2)CC1`, for which the Potency entry in experiment [1] is “inactive”. The results for the Potency in experiment [2] and in experiment [4] were 5.35 µM (active) and 23 µM (active), respectively.

For `COc1cnc(-n2cnc(C)n2)c2[nH]cc(C(=O)C(=O)N3CCN(C(=O)c4ccccc4)CC3)c12`, the Potency result in experiment [1], in experiment [2], in experiment [4] and in experiment [5] was “inactive” throughout.

Regarding `CC(C)c1c(NC(=O)Nc2ccc(Cl)cc2)c(=O)n(-c2ccccc2)n1C`, the Potency result in experiment [1], in experiment [4] and in experiment [5] was “inactive” in each case. Besides, the Potency in experiment [2] was 12 µM (active).

`CCNC(=O)C1CC(F)(c2ccc(CN3CCCC3)c(F)c2)C1` (stereo not given): the Potency entry in experiment [1], in experiment [6], in experiment [3], in experiment [4] and in experiment [5] was “inactive” throughout.

In the case of `CC1(C)CC(NC(=O)C(=O)Nc2ccc(Cl)cc2)CC(C)(C)N1`, the Potency entry in experiment [1], in experiment [2], in experiment [3], in experiment [4] and in experiment [5] was “inactive” throughout.

For the molecule `Cc1ccccc1-c1cc(N2CCN(C)CC2)ncc1N(C)C(=O)C(C)(C)c1cc(C(F)(F)F)cc(C(F)(F)F)c1`, the Potency entry in experiment [1], in experiment [4] and in experiment [5] was “inactive” in each case. Besides, the Potency is 15.1 µM (active) in experiment [2] and 16.9 µM (active) in experiment [3].

For the molecule `Cc1[nH]c2ccccc2c1CC(=O)N[C@@H](Cc1ccccc1)C(=O)N(C)c1ccccc1`, the Potency result in experiment [1] and in experiment [5] was “inactive” each time. The Potency in experiment [2] is 16.9 µM (active); in experiment [3], 9.52 µM (active).

On to `Cc1cc(OCCN2CCOCC2)nn1-c1ccc2ccccc2c1`, for which the Potency result in experiment [1] and in experiment [4] was “inactive” in each case. Moreover, in experiment [2], the Potency was 5.35 µM (active).

Consider `CCCN1CCC[C@@H](c2cccc(S(C)(=O)=O)c2)C1`, for which the Potency entry in experiment [1], in experiment [3], in experiment [4] and in experiment [5] was “inactive” each time. In addition, in experiment [2], the Potency was 15.1 µM (active).
